Laboratory results taken from PubChem BioAssay (EPA / NIEHS).
Calls of active or inactive are those of the source. The calls were made as follows: active = hit-call score of the fitted dose curve at least 0.9, where 1 is the maximum; inactive = score below 0.9.

What was measured:
Conditions in all cases: mRNA level, 48 h; actives raise or lower the signal
[1] = read-out: ABC Transporter (ABCC3), ABCC3 (gene 8714); assay: LTEA_HepaRG_ABCC3: Life Technologies and Expression Analysis (LTEA) Assay for ABC Transporter (ABCC3) using HepaRG (AID 2283462)
In short: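 qRT-PCR read-out of ABCC3 transcript, normalized to three housekeeping genes (ACTB, GAPDH, POLR2A), after 48 h chemical exposure of human HepaRG cells. Eight half-log concentrations, highest 100 uM, in 0.5% DMSO; gain or loss fitted relative to DMSO baseline.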

[2] = read-out: ABC Transporter (ABCB11), ABCB11 (gene 8647); assay: LTEA_HepaRG_ABCB11: Life Technologies and Expression Analysis (LTEA) Assay for ABC Transporter (ABCB11) using HepaRG (AID 2283463)
In short: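 Using HepaRG cultures held in 0.5% DMSO, chemicals were tested at half-log dilutions from 100 uM for 48 h. Induction or suppression of ABCB11 mRNA, normalized to ACTB, GAPDH and POLR2A, was fitted bidirectionally against vehicle.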

[3] = read-out: ABC Transporter (ABCC2), ABCC2 (gene 1244); assay: LTEA_HepaRG_ABCC2: Life Technologies and Expression Analysis (LTEA) Assay for ABC Transporter (ABCC2) using HepaRG (AID 2283464)
In short: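 qRT-PCR (TaqMan, Fluidigm array) read-out of ABCC2 mRNA, normalized to three housekeeping genes. Differentiated HepaRG cells were treated 48 h in serum-free induction medium with 8-point half-log series from 100 uM in 0.5% DMSO; curves fitted bidirectionally relative to DMSO.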

[4] = read-out: Broad substrate specificity ATP-binding cassette transporter ABCG2 (Homo sapiens) (UniProt Q9UNQ0); assay: LTEA_HepaRG_ABCG2: Life Technologies and Expression Analysis (LTEA) Assay for ABC Transporter (ABCG2) using HepaRG (AID 2283465)
In short: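 Gene expression of ABCG2 in HepaRG liver cells is quantified by qRT-PCR following 48 h exposure across an eight-point series topping at 100 uM. Values come from bidirectional fitting relative to DMSO vehicle.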

[5] = read-out: ATP-citrate lyase (ACLY), ACLY (gene 47); assay: LTEA_HepaRG_ACLY: Life Technologies and Expression Analysis (LTEA) Assay for ATP-citrate lyase (ACLY) using HepaRG (AID 2283466)
In short: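 ACLY expression changes in human HepaRG liver cells are quantified by qRT-PCR after 48 h exposure to test chemicals (maximum 100 uM, half-log steps). Values are fitted in both directions relative to 0.5% DMSO vehicle.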

[6] = read-out: Alkaline Phosphatase, Placental (ALPP) gene, ALPP (gene 250); assay: LTEA_HepaRG_ALPP: Life Technologies and Expression Analysis (LTEA) Assay for Alkaline Phosphatase, Placental (ALPP) gene using HepaRG (AID 2283468);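 as to AC50: differentiated human HepaRG liver cells in serum-free induction medium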
In short: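 qRT-PCR readout of ALPP mRNA (Fluidigm TaqMan), normalized to ACTB/GAPDH/POLR2A, after 48 h chemical exposure of HepaRG cells; 8-point half-log series, top 100 uM, 0.5% DMSO vehicle. Bidirectional curve fit versus DMSO baseline.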

[7] = read-out: Bcl-2 (BAD) gene, BAD (gene 572); assay: LTEA_HepaRG_BAD: Life Technologies and Expression Analysis (LTEA) Assay for Bcl-2 (BAD) gene using HepaRG (AID 2283469)
In short: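 Activity values reflect up- or down-regulation of BAD mRNA in human HepaRG hepatic cells treated 48 h in serum-free medium, with eight-point half-log dosing capped at 100 uM and 0.5% DMSO vehicle.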

[8] = read-out: Bcl-2 (BAX) gene, BAX (gene 581); assay: LTEA_HepaRG_BAX: Life Technologies and Expression Analysis (LTEA) Assay for Bcl-2 (BAX) gene using HepaRG (AID 2283470)
In short: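 qRT-PCR read-out of BAX mRNA, normalized to three housekeeping genes, after 48 h chemical exposure of human HepaRG cells in serum-free induction medium; eight-point half-log series, top 100 uM, 0.5% DMSO vehicle; bidirectional fit versus DMSO.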

BCL2L11 (gene 10018) = assay: LTEA_HepaRG_BCL2L11: Life Technologies and Expression Analysis (LTEA) Assay for Bcl-2 (BCL2L11) gene using HepaRG (AID 2283473)
In short: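 HepaRG, 48 h exposure, 8-pt half-log series from 100 uM in 0.5% DMSO, duplicates; qRT-PCR (Fluidigm TaqMan) for BCL2L11, housekeeping-normalized; bidirectional curve fit relative to DMSO baseline.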

[9] = read-out: Apolipoprotein A-V (APOA5) gene, APOA5 (gene 116519); assay: LTEA_HepaRG_APOA5: Life Technologies and Expression Analysis (LTEA) Assay for Apolipoprotein A-V (APOA5) gene using HepaRG (AID 2283474)
In short: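 HepaRG, 48 h chemical exposure in serum-free induction medium, 8-pt half-log series (top 100 uM), 0.5% DMSO vehicle, duplicates. Readout: APOA5 mRNA by qRT-PCR, housekeeping-normalized; bidirectional fit vs DMSO baseline.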

[10] = read-out: Apoptosis regulator Bcl-2 (Homo sapiens) (UniProt P10415); assay: LTEA_HepaRG_BCL2: Life Technologies and Expression Analysis (LTEA) Assay for Bcl-2 gene using HepaRG (AID 2283475)
In short: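 qRT-PCR read-out (Fluidigm TaqMan) of BCL2 transcript, normalised to three housekeeping genes, after 48 h chemical exposure of HepaRG cells; 8-point half-log series, top 100 uM, 0.5% DMSO vehicle. Gain or loss of signal fitted relative to DMSO baseline.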

[11] = read-out: Bcl-2 (BID) gene, BID (gene 637); assay: LTEA_HepaRG_BID: Life Technologies and Expression Analysis (LTEA) Assay for Bcl-2 (BID) gene using HepaRG (AID 2283476)
In short: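 HepaRG, 48 h exposure, 8-pt half-log series, top 100 uM, 0.5% DMSO vehicle, duplicates. Readout: BID mRNA by TaqMan qRT-PCR; housekeeping-normalized; bidirectional curve fit vs DMSO baseline.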

Caspase-3 (Homo sapiens) = Caspase-3 (Homo sapiens) (UniProt P42574); assay: LTEA_HepaRG_CASP3: Life Technologies and Expression Analysis (LTEA) Assay for cysteine-aspartic acid protease (CASP3) using HepaRG (AID 2283477)
In short: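 HepaRG, 48 h exposure, 8 conc. (top 100 uM, half-log steps, duplicate), 0.5% DMSO vehicle; qRT-PCR of CASP3 transcript, housekeeping-normalised (ACTB/GAPDH/POLR2A); bidirectional curve fit vs DMSO baseline.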

[12] = read-out: Cytochrome P450 (CYP24A1), CYP24A1 (gene 1591); assay: LTEA_HepaRG_CYP24A1: Life Technologies and Expression Analysis (LTEA) Assay for Cytochrome P450 (CYP24A1) using HepaRG (AID 2283478)
In short: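 qRT-PCR read-out: CYP24A1 transcript levels normalized to three housekeeping genes, bidirectional curve fits against 0.5% DMSO baseline. Human HepaRG cells treated 48 h with chemicals at eight concentrations from 100 uM in half-log steps.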

[13] = read-out: Cytochrome P450 (CYP1A2), CYP1A2 (gene 1544); assay: LTEA_HepaRG_CYP1A2: Life Technologies and Expression Analysis (LTEA) Assay for Cytochrome P450 (CYP1A2) using HepaRG (AID 2283479)
In short: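 HepaRG, 48 h exposure, top 100 uM, half-log 8-pt, 0.5% DMSO vehicle, duplicates. Readout: TaqMan qRT-PCR of CYP1A2 mRNA, housekeeping-normalized (ACTB/GAPDH/POLR2A). Gain/loss fit relative to DMSO baseline.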

[14] = read-out: cysteine-aspartic acid protease (CASP8), CASP8 (gene 841); assay: LTEA_HepaRG_CASP8: Life Technologies and Expression Analysis (LTEA) Assay for cysteine-aspartic acid protease (CASP8) using HepaRG (AID 2283480)
In short: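 Concentration-response in duplicate up to 100 uM (half-log steps, 0.5% DMSO) on differentiated HepaRG cultures for 48 h. Expression change of CASP8 mRNA is determined by TaqMan qRT-PCR with housekeeping-gene normalization.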

[15] = read-out: Cytochrome P450 (CYP2B6), CYP2B6 (gene 1555); assay: LTEA_HepaRG_CYP2B6: Life Technologies and Expression Analysis (LTEA) Assay for Cytochrome P450 (CYP2B6) using HepaRG (AID 2283481)
In short: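 Read-out is CYP2B6 mRNA by TaqMan qRT-PCR, normalized to three housekeeping genes and fitted bidirectionally against 0.5% DMSO baseline. Human HepaRG cells received test chemicals for 48 h, top concentration 100 uM, half-log dilutions.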

[16] = read-out: adenosine kinase (ADK) gene, ADK (gene 132); assay: LTEA_HepaRG_ADK: Life Technologies and Expression Analysis (LTEA) Assay for adenosine kinase (ADK) gene using HepaRG (AID 2283471)
In short: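 HepaRG (human liver), 48 h chemical exposure, 8-pt half-log series, top 100 uM, 0.5% DMSO vehicle. Readout: ADK mRNA by qRT-PCR vs housekeeping genes; bidirectional curve fit relative to DMSO baseline.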

[17] = read-out: Alpha-fetoprotein (AFP) gene, AFP (gene 174); assay: LTEA_HepaRG_AFP: Life Technologies and Expression Analysis (LTEA) Assay for Alpha-fetoprotein (AFP) gene using HepaRG (AID 2283472)
In short: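 qRT-PCR (Fluidigm TaqMan) readout of AFP transcript, normalized to three housekeeping genes, fitted bidirectionally against 0.5% DMSO baseline. HepaRG cells received chemicals for 48 h in serum-free induction medium, top concentration 100 uM, half-log steps.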

Measured: AC50

Sequence of Broad substrate specificity ATP-binding cassette transporter ABCG2 (Homo sapiens) (Q9UNQ0 whole entry, looked up): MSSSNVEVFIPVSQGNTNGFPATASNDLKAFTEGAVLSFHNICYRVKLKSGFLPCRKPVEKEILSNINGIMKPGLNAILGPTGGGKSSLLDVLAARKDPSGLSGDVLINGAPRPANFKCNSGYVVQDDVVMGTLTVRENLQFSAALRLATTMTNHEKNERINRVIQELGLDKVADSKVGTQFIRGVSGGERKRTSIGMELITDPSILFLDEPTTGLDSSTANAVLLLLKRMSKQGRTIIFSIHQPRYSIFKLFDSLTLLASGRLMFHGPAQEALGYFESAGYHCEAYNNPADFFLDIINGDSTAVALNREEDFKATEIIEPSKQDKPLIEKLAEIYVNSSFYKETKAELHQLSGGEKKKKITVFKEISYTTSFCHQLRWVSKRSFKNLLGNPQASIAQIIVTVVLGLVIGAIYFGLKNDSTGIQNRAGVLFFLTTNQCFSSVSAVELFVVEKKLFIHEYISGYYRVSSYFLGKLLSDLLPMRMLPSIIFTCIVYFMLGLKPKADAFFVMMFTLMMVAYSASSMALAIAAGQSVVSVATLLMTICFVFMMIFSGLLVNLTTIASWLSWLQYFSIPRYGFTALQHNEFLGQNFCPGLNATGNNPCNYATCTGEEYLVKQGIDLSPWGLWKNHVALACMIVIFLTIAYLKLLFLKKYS
Sequence of Caspase-3 (Homo sapiens) (P42574 whole entry, looked up): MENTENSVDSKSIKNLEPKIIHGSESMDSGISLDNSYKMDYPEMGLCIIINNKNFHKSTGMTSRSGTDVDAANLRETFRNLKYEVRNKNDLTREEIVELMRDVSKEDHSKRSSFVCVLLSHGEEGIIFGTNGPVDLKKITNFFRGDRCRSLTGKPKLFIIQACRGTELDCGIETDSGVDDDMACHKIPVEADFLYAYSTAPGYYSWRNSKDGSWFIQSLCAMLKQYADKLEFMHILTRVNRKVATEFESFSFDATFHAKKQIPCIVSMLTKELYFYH
Sequence of Apoptosis regulator Bcl-2 (Homo sapiens) (P10415 whole entry, looked up): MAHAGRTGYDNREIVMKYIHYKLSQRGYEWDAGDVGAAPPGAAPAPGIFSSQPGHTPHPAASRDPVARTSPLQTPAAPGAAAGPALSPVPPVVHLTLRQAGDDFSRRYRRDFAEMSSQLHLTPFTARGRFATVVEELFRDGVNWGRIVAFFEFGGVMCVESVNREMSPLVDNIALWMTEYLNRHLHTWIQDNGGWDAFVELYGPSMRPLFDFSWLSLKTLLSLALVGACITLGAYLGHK

Cc1occc1C(=O)Nc1ccc(C(=O)N2CCC(F)(F)/C(=C\C(=O)N3CCC(N4CCCCC4)CC3)c3ccccc32)cc1
active: [1] 47 µM | [2] 44.5 µM | [5] 53.2 µM | [6] 46.7 µM | [9] 39 µM | [13] 18.4 µM | [15] 47.4 µM
not listed: [16] | [17]
inactive: all other assays above

CC[C@H](NC(=O)c1cc(F)ccc1NS(=O)(=O)c1cccc2cccnc12)c1ccccc1
active: [2] 47.8 µM | [3] 11.7 µM | [8] 9.47 µM | [9] 60.5 µM | [13] 76 µM | [15] 88.2 µM
not listed: [17]
inactive: all other assays above

O=C1c2ccccc2C(=O)N1CCc1noc(-c2ccc(CN3CCCCCC3)s2)n1
active: [13] 6.97 µM | [15] 27.9 µM
inactive: all other assays above

CC1(C)NC(=O)N(c2ccc([N+](=O)[O-])c(C(F)(F)F)c2)C1=O
active: [1] 75.3 µM | [2] 77.1 µM | [4] 29.3 µM | [5] 76.5 µM | [6] 50 µM | [9] 67.9 µM | [10] 78.9 µM | [13] 85.5 µM | [15] 81.4 µM
not listed: [17]
inactive: all other assays above

CN(C[C@@H](CC[N+]12CCC(C3CCCCC3)(CC1)CC2)c1ccc(Cl)c(Cl)c1)C(=O)c1cc(C(F)(F)F)cc(C(F)(F)F)c1
active: [2] 14.5 µM | [3] 63.3 µM | [6] 3.14 µM | [17] 23.2 µM | [9] 8.93 µM | [13] 11.5 µM | [15] 18 µM
inactive: all other assays above

Cc1ncc(CO)c(CO)c1O
not listed: [3] | [16]
inactive: all other assays above
